Source: PubChem BioAssay (National Center for Advancing Translational Sciences (NCATS))
A-T KAP1 phos – candidate therapy for ataxia-telangiectasia. F2112 A-T fibroblasts, KAP-1 phosphorylation AlphaLISA; neocarzinostatin DNA damage 30 min before lysis. Potency, µM (series often up to 57.5 µM), without a hit: at the top dose activation, most hits filed as activators. 320,000 compounds, 0.19% hits. AID 485349; active = well fitted activation curve with a large enough effect; note: potency is the fitted concentration of half-maximal effect; % of control where 0% means no effect; nearly all actives have a fitted effect of over 45% in size
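hTERT-immortalized A-T patient fibroblasts (F2112), 500 cells/well in OPTI-MEM, 1% FBS, got compounds for 60 min, then NCS for 30 min at 37C. Lysates were then assayed for phospho-KAP-1 by AlphaLISA (anti-pKAP1 donor, anti-KAP1 acceptor beads), 6 hr at 25C.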
TRPV1 PAM – enhances activation of the human vanilloid receptor TRPV1. Q8NER1. TRPV1-expressing cells, Fluo-8 calcium influx, capsaicin EC20 potentiation. potentiation, % at 8.33 µM. 320,000 compounds, 0.02% hits; in the data active = potentiation above about 80%; note: 0% is about no effect
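Fluo-8 calcium influx in TRPV1-expressing cells, kinetic read (ex 480/em 520 nm). Compound added and read 3 min for agonist activity, followed by capsaicin at EC20 final and 2 min further read for enhancement.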
TRPML1 inh – human mucolipin-1 channel inhibition. AID 624415. 390,000 compounds, 0.02% hits. activity change, negative = inhibition, % (no concentration beside the values). TRPML1-inducible cells, Ca2+ dye fluorescence, FDSS; active compounds read low; inhibition of EC80 agonist-evoked calcium signal. Q9GZU1; in the data active = activity change below about -50%;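 note: stimulus is agonist 54-4 at its EC80 concentration; % is set by controls: 0 for no effect and ±100 for the full control effect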
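Calcium fluorescence in TRPML1-DL cells induced overnight with Tet: a 110 s read after compound pin addition, then a 110 s antagonist read after challenge with 54-4 at 4 uM final (EC80).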
TRPML1 agonist – human mucolipin-1 channel agonism. TRPML1-expressing cells, Ca2+ dye fluorescence, FDSS. activation, % (no concentration beside the values). 410,000 compounds, 0.12% hits. AID 624414; in the data active = activation above about 50%; note: 0% is about no effect
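In this qHTS format, compounds were pin-transferred onto Ca8-dye-loaded TRPML1-DL cells induced with Tet overnight, and intracellular Ca2+ fluorescence was recorded kinetically for 110 s after a 10 s baseline. A subsequent 4uM final 54-4 (EC80) addition followed by a second 110 s read served as the antagonist phase.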
TRPV1 agonist – human TRPV1 agonism; Q8NER1; TRPV1-expressing cells, Fluo-8 calcium influx, agonist mode; activation, % at 8.33 µM; 320,000 compounds, 0.19% hits; in the data active = activation above about 80%; note: 0% is about no effect
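Fluo-8 calcium influx in TRPV1-expressing cells, kinetic read (ex 480/em 520 nm). Compound added and read 3 min for agonist activity, followed by capsaicin at EC20 final and 2 min further read for enhancement.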
* hit, by the source's call. Sampled rows, rich in hits. Any-hit rate of the full collection: about 0.41%.

For [Hg+][c]1ccccc1 the results were TRPML1 agonist 0.4.
CCOC(=O)CCCc1cc[c]([Sb](=[O])([OH])[OH])cc1 was read as TRPML1 agonist -0.7.
`COCCNC(=O)c1c(N)n(CCC(C)C)c2nc3ccccc3nc12` gave TRPV1 PAM 0.4, TRPML1 inh 10.5, TRPML1 agonist 0.8 and TRPV1 agonist 2.1.
For CC(C)CCn1c(N)c(C(=O)NCc2cccs2)c2nc3ccccc3nc21 the results were A-T KAP1 phos 28.2µM*, TRPV1 PAM 10.4, TRPML1 inh -8.5, TRPML1 agonist -0.3 and TRPV1 agonist 3.5.
CC(=O)N1CC(=O)Nc2ccc(Cl)cc2C1c1ccccc1 (centres undefined) was read as A-T KAP1 phos 25.1µM*, TRPV1 PAM -4.6, TRPML1 inh -7.3, TRPML1 agonist -0.5 and TRPV1 agonist 2.1.
Screening ClCCN(CCCl)c1ccc(/C=C/c2sc3ccccc3[n+]2CCCCI)cc1 returned TRPML1 agonist 19.9.
Screening CC(=O)N1CC(=O)Nc2ccc(F)cc2C1c1ccccc1 (centres undefined) returned A-T KAP1 phos 6.9%, TRPV1 PAM 8.4, TRPML1 inh 35.8, TRPML1 agonist 0.5 and TRPV1 agonist -3.5.
`O=C(c1ccccc1)C(CN1CCCC1)c1ccccc1` (centres undefined) gave A-T KAP1 phos 25.1µM*, TRPV1 PAM 27.8, TRPML1 inh -8.9, TRPML1 agonist 1.7 and TRPV1 agonist -1.9.
Screening Cc1ccc(Cn2nc(C(=O)Nc3ccc(Br)cc3)cc2C)cc1 returned A-T KAP1 phos -15.9%, TRPV1 PAM -2.7, TRPML1 inh 66.5, TRPML1 agonist 5.1 and TRPV1 agonist 107.9*.
`C[C@H]1O[C@@H](O[C@H]2[C@@H](O)C[C@@H](O[C@H]3[C@@H](O)C[C@H](O[C@H]4CC[C@@]5(C)[C@H](CC[C@@H]6[C@@H]5CC[C@]5(C)[C@@H](C7=CC(=O)OC7)CC[C@]65O)C4)O[C@@H]3C)O[C@@H]2C)C[C@H](O)[C@@H]1O` gave TRPML1 agonist -0.1.
`CC1(C)C[C@H]2C=C(C=O)[C@]3(C=O)C[C@]3(C)[C@H]2C1` gave A-T KAP1 phos 3.55µM*, TRPV1 PAM 8.7 and TRPV1 agonist -0.3.
